Consider 14 compounds from PubChem BioAssay (NCI).

The panel holds about 83,000 compounds, 20% with a hit somewhere; the sample as a whole holds those more often.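 Compound tested at a single concentration for 48 hours in 96-well plates; a percent growth value below 10 was scored as active.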 Values without a mark were called inactive. Calls of active or inactive are those of the source.

In the test the test system is NCI-H460 lung. In words: NCI-60 one-dose screen, 48 h (100 = growth as untreated, 0 = no growth, -100 = all killed). The note with it: 10 µM unless noted.
Turning to `O=C1/C(=C/c2ccccc2)SC(=Nc2ccccc2)N1Nc1ccccc1`, the growth is -25.2% (active).

Take `COc1cnc2c(c1)C(=O)c1c-2n(CCCNC(C)C)c(=O)c2cc(Cl)ccc12`: the growth is -82.9% (active).

In the case of `CCSCC1CC(O)(c2ccccc2)C(c2ccccc2)C(c2ccc(F)cc2)O1` (centres undefined), the growth is -16.3% (active).

With `CN1C(=O)C(C2=NNC(c3ccccc3C(=O)O)C2)C(=O)N(C)C1=O` (centres undefined), the growth was 106%.

Take `NC(N)=NC1CCCCC1`: the growth is 113%.

For `COc1ccc(C(=O)OC2C(OC3C(O)COC(O[C@H]4C[C@H]5[C@@H]6CC=C7C[C@@H](O)CC[C@]7(C)[C@H]6CC[C@]5(C)[C@H]4[C@H](C)C(=O)CCC(C)C)C3OC(C)=O)OCC(O)C2O)cc1` (some centres undefined), the growth is -20.3% (active).

In the case of `CC(C)(C)c1ccc(OC(=O)Nc2ccccc2)cc1`, the growth was 111%.

`CN1C2CCC1/C(=C\c1ccc(F)cc1)C(=O)/C2=C/c1ccc(F)cc1`: the growth is 14.1%.

With `CCCCOC(=O)c1cc(O)c(O)c(O)c1`, the growth was 58.9%.

For the compound `CCOC(=O)C1OC2(CCCC2)OC1C(=O)OCC` (centres undefined), the growth is 116%.

Regarding `O=C(Nc1cccc(-n2ccc3c(NC(=O)c4ccccc4)nccc32)c1)c1ccc(N2CCOCC2)c(C(F)(F)F)c1`, the growth was 9.44% (active).

For the compound `CCN(CC)CCCC(C)Nc1c(-c2ccccc2)cnc2cc(Cl)ccc12` (centres undefined), the growth was 76.4%.

Regarding `O=C1C=CN2C(=O)CC=CC2[C@@H]1O` (some centres undefined), the growth is 121%.

For `CC(=O)O[C@@H]1CC2C(C)(C)CCCC2(C)C2=C1C(=O)C(C(C)C)=CC2=O` (some centres undefined), the growth was -8.52% (active).
